# Several values for one entry are separate records, joined by “and”; a condition that tells them apart may be missing. Equal entries are not always repeated. About 7,500 (2.1%) of roughly 360,000 compounds were called active. A call without a number means that no potency is given here. About 20% were inconclusive and are not listed. Calls follow the shape of the dose curve; as a rule, active = well fitted inhibition curve with a large enough effect; inconclusive = small, poorly fitted or top-dose-only effect, or effect the other way; inactive = flat fitted curve, though single readings scatter. The sample as a whole holds a higher share of actives than the screen did.
# Test: Nrf2 qHTS screen for inhibitors; also: nearly all actives have a fitted effect of over 60% in size
# Conditions: A549 ARE-Fluc reporter, luciferase luminescence, 18-24 h; series mostly up to 46 µM
# How it was run: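 Concentration-response testing used A549 ARE_Fluc cells at 5000 cells/well. Following an 18-24 h compound incubation, viability was read by fluorescence (Ex 405/Em 525) and luciferase output by luminescence.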
# Potency is read from the fitted curve at half-maximal effect.
row,SMILES,Potency
1,c1ccc(C(=NNc2nc3ccccc3s2)c2ccccn2)cc1,9.2 µM (active)
2,CCN(CCCNC(=O)c1cc(Nc2ccc(OC)cc2)nc2ccccc12)c1cccc(C)c1,inactive
3,Cc1ccc2onc(CC(=O)N3CCN(c4ccc(Cl)cc4)CC3)c2c1,inactive
4,CC[C@@]1(C(=O)OC)N[C@H](CN(C)C(C)=O)[C@@H]2C(=O)N(C)C(=O)[C@@H]21,inactive
5,Cc1ccc(C)c(S(=O)(=O)N2CCN(C(=O)Nc3ccccc3)CC2)c1,inactive
6,CCOC(=O)c1cc(NC(=O)c2ccc(F)cc2)c(=O)n2c1oc1ccccc12,inactive
7,CCOC(=O)CN/C=C(\C#N)c1ccc(F)cc1,inactive
8,CCOc1cc(N2CCOCC2)c(OCC)cc1NC(=O)COc1cccc(Cl)c1,inactive
9,Cc1ccc(C(=O)Nc2cc3c(cc2N2CCCC2)n(C)c(=O)c(=O)n3C)cc1,inactive
10,O=C(Cn1cnc2c(OCc3ccccc3)ncnc21)NCc1nc2ccccc2[nH]1,inactive
11,Cc1ccccc1NC(=O)c1ccccc1NS(=O)(=O)c1cccc2cccnc12,inactive
12,Cc1ccc(CN(C(=O)c2ccccc2[N+](=O)[O-])c2ccccn2)cc1,inactive
13,CCN(CC)CCn1c(N)c(S(=O)(=O)c2ccccc2)c2nc3ccccc3nc21,inactive
14,O=C(Nc1cc(S(=O)(=O)N2CCCCC2)ccc1Cl)C1COc2ccccc2O1 (configuration not stated),inactive
15,CCn1cc(C(=O)N2CCN(c3cc(Cl)ccc3C)CC2)c(=O)c2cc(S(=O)(=O)N3CCCC3)ccc21,inactive
16,O=C(CN1CCN(c2nc(-c3ccccc3)cs2)CC1)NCc1ccc2c(c1)OCO2,23.1 µM (active)
17,CC(C)(C)S(=O)(=O)N1Cc2cc(CO)cc(CCO)c2[C@H]1CCO,inactive
18,Cc1ccc(C)c(N2CCN(C(=O)CCc3nc(-c4cccc(C(F)(F)F)c4)no3)CC2)c1,inactive
19,O=S(=O)(c1cccc(C(F)(F)F)c1)N1CCN(c2nc(-c3cccs3)nc3ccccc23)CC1,inactive
20,C=CCC1(CC=C)CCCN1C(=O)c1cc(COc2ccc(-n3cncn3)cc2)on1,8.2 µM (active)
21,CN(Cc1cccnc1)C(=O)c1cc(COc2ccc3ncccc3c2)on1,4.61 µM (active)
22,CCc1ccc(S(=O)(=O)n2ccnc2)cc1,inactive
23,CCN(CC)S(=O)(=O)c1cc(C(=O)Nc2cc(S(=O)(=O)N3CCOCC3)ccc2N2CCCC2)ccc1F,inactive

row,SMILES,Potency
1,CCOC(=O)c1c(C)[nH]c(C)c1S(=O)(=O)N1CCC(C(=O)Nc2ccc(C)c(Cl)c2)CC1,inactive
2,CCOc1ccc(N(CC(=O)Nc2ccccc2F)S(=O)(=O)c2c(C)[nH]c(=O)[nH]c2=O)cc1,inactive
3,Cc1ccc(C)c(OCC(=O)Nc2sc3c(c2C#N)CCCC3)c1C,inactive
4,CC1C(C)N(C(=O)CCl)c2ccccc2N1C(=O)CCl (configuration not stated),18.4 µM (active)
5,CC(C)(C)OC(=O)NNc1c2ccccc2nc2ccccc12,23.1 µM (active)
6,CCN1C[C@@H]2[C@@H]3C(=O)N(C)C(=O)[C@@H]3[C@](C)(C1=O)N2C(=O)c1ccccc1,inactive
7,COc1ccc(CC(=O)Nc2nc(-c3ccc(F)c(F)c3)cs2)cc1OC,1.84 µM (active)
8,CC[C@]1(C(=O)OC)[C@H]2C(=O)N(Cc3ccccc3)C(=O)[C@H]2[C@H]2CN=C(SCc3ccc(C#N)cc3)N21,inactive
9,C=CCn1c(=O)c2ccccc2n2c(SCC(=O)N3CCCc4ccccc43)nnc12,inactive
10,O=C(CSc1nc2ccccc2[nH]1)Nc1nc(-c2ccccc2)c(-c2ccccc2)o1,inactive
11,CCCN1CN=C(NS(=O)(=O)c2ccc(NC(C)=O)cc2)NC1,inactive
12,COc1ccc(N2CCN(C(=O)C3CCCN(C(=O)c4cc5sccc5n4C)C3)CC2)cc1 (configuration not stated),inactive
13,COc1ccc(/C=C/C(=O)OCC(=O)N2CCN(S(=O)(=O)c3ccc(C)cc3C)CC2)cc1OC,inactive
14,FC(F)(F)c1ccc(-c2cccc3c2C2CC3CCN2Cc2ccccc2)cc1 (configuration not stated),inactive
15,Cc1ccc(NC(=O)c2ccc(Cl)nc2)cc1S(=O)(=O)N1CCOCC1,inactive
16,O=C(Nc1ncc([N+](=O)[O-])s1)C1COc2ccccc2O1 (configuration not stated),14.6 µM (active)
17,O=S(=O)(Nc1ccccn1)c1ccc(Oc2ccccc2)cc1,inactive
18,O=C(Cc1ccccc1)NC(=S)Nc1ccc(N2CCCCC2)cc1,inactive
19,COc1cc(/C=C/CNC[C@H]2O[C@@H](n3cnc(C(N)=O)n3)[C@H](O)[C@@H]2O)ccc1O,inactive
20,CCOc1ccc(NC(=O)c2cn(C3CCCCC3)c(=O)c3c2c2ccccc2n3C)cc1,inactive
21,CC(C)n1cnc2c(NCc3ccccc3)cc(OCC3CCN(C)CC3)cc21,inactive
22,Cc1ccc2cccc(NC(=O)c3cccc4ccccc34)c2n1,inactive
23,C[C@H](O)[C@@H]1C(=O)N2CCc3ccc(N4CCOCC4)cc3[C@@H]2C[C@@H]1N(C)C(=O)C(C)(C)C,inactive

row,SMILES,Potency
1,CCOC(=O)N1CCc2c(sc3c2c(=O)n(-c2ccc(CC)cc2)c(=O)n3C)C1,inactive
2,Cn1c2ccccc2c2c(C(=O)N3CCN(c4ccc(F)cc4)CC3)cn(C3CCCC3)c(=O)c21,25.9 µM (active)
3,C=CCOC(=O)C1=C(C)NC(C)=C(C(=O)OCC=C)C1c1cccs1,20.6 µM (active)
4,Cc1ccc(-n2ncc3c2CCCC3NC(=O)c2cnccn2)cc1C (configuration not stated),20.6 µM (active)
5,CCOc1ccc(N2C(=O)CC(N(O)c3ccccc3)C2=O)cc1 (configuration not stated),inactive
6,Cc1ccc(OCCSc2nc(C)c(Cc3ccccc3)c(=O)[nH]2)cc1,inactive
7,COc1ccc(C(=O)NC(=S)NNC(=O)CCc2ccccc2)cc1,7.31 µM (active)
8,CCn1c2ccccc2c2cc(NC(=O)COC(=O)c3cc(S(=O)(=O)N4CCCCC4)ccc3Cl)ccc21,inactive
9,CCOc1ccc(S(=O)(=O)c2cn(Cc3ccc(OC)cc3)c3ccc(F)cc3c2=O)cc1,inactive
10,N#Cc1ccc(Oc2ccc(C(F)(F)F)cc2NC(=O)c2ccc(F)cc2)cc1,inactive
11,CCC(=O)N1CCc2cc(S(=O)(=O)NC(C(=O)Nc3ccc(C(C)=O)cc3)C(C)C)ccc21 (configuration not stated),inactive
12,CC(=O)Nc1ccc(NC(=O)COc2ncnc3ccccc23)cc1,inactive
13,Cn1c(=O)n(C)c2cc(NS(=O)(=O)c3ccc(F)cc3)ccc21,inactive
14,CC(=O)N1c2ccc(S(=O)(=O)N3CCCC(C(=O)NCc4ccc(Cl)cc4)C3)cc2CC1C (configuration not stated),8.2 µM (active)
15,CC1=C(C(=O)NC2CC(C)(C)Cc3c2cnn3-c2ccc(C)cc2)OCCO1 (configuration not stated),inactive
16,Cc1ccc(-n2cnc3ncnc(-c4ccccc4)c32)cc1,inactive
17,Cc1ccc(S(=O)(=O)N2CCN(c3ncnc4ccccc34)CC2)cc1,2.31 µM (active) and 8.2 µM (active)
18,CC(=O)c1ccc(NC(=O)CCc2nc(-c3ccc(C)cc3)no2)cc1,inactive
19,COC(=O)CSc1nc2ccccc2c(=O)n1Cc1ccccc1,inactive
20,Cc1sc2ncn(CC(=O)NCCCC(=O)N3CCN(c4ccccc4F)CC3)c(=O)c2c1C,inactive
21,CCOc1ccc(CCNC(=O)c2cc3c(=O)n(C)c4ccccc4c3n2C)cc1,inactive

# From PubChem BioAssay AID504444 (National Center for Advancing Translational Sciences (NCATS), 2011)
